Laboratory results published in the OligoGym collection.

What follows are sequences tested against ATG16L1 (assay: pooled miR-30 sensor sort-seq; sequence = guide strand). Conditions: shRNA.
Note: reference of the scale not given here.

Row | Sequence | sensor-assay potency score (higher = more potent)
1 | TTGCAAAATCATTTGAAGCTGC | 0.00437
2 | TTTCTTGTAGCTGATTGTCATT | -1.43
3 | TTTGTCCACACTGACAACGTGC | -0.838
4 | TTTATGCAGACTTTGCTGCGTA | -0.62

Each sequence was assayed against ATHL1 in the same assay as above. Conditions: shRNA.

Row | Sequence | sensor-assay potency score (higher = more potent)
5 | TTGGTGTACACAGAGTTGTTGA | -0.594
6 | TGGAACATCAGGATACTCGGGA | -0.126
7 | TAAATCTCCAGATTTTTCCTGC | 0.146
8 | TCGAAATAGCTGCAGGTCCTGG | -1.24
9 | TACCTTGATCTTGTCAGCCACC | -0.985
10 | TCGAGCTGTGACCTCCACGGTC | -1.01
11 | TTTTTGGCAAAGCTGCACCTGA | -0.809
12 | TTGATCTTGTCAGCCACCGCCA | -0.876
13 | TCCACAGTGAGTGACTCGGTGG | -1.15
14 | TCAAAGGGTACCTTGATCTTGT | 0.372
15 | TACACAGAGTTGTTGACCCCTG | -0.218
